Drawing on PubChem BioAssay, this text covers log fold change Tl+ flux for 13 molecules.

What all share (experiment): BK channel mutant inhibitors and activators – cell-based, U2OS BacMam, thallium flux, beta subunits, selectivity assay, profiling panel (AID 1259406);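 note: initial slope of Thallos dye fluorescence rise after thallium is added; log ratio against the mean of 0.3% DMSO vehicle wells on the same plate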
One assay deals with F380Y. The conditions noted are these: U2OS BacMam BK variants, at 30 µM.
The next assay relates to F380Y/beta1. As to conditions: U2OS BacMam BK variants, at 30 µM.
Another assay has as its system F380Y/beta2Delta. The conditions noted are these: U2OS BacMam BK variants, at 30 µM.
Another assay relates to F380Y/beta4. The conditions noted are these: U2OS BacMam BK variants, at 30 µM.
Assay [1] has as its target Calcium-activated potassium channel subunit alpha-1 (Homo sapiens) + Leucine-rich repeat-containing protein 26 (Homo sapiens) (UniProt Q12791+Q2I0M4). As to conditions: U2OS BacMam BK variants, F380Y/Slo1WT/gamma1, at 30 µM.
The test system of another assay is R275C. The conditions noted are these: U2OS BacMam BK variants, at 30 µM.
For the next assay, the system named is R275C/beta1. The conditions noted are these: U2OS BacMam BK variants, at 30 µM.
The next assay has as its system R275C/beta2Delta. The conditions noted are these: U2OS BacMam BK variants, at 30 µM.
The subject of another assay is R275C/beta4. The conditions noted are these: U2OS BacMam BK variants, at 30 µM.
The next assay has as its system R275C/Slo1WT/beta2. As to conditions: U2OS BacMam BK variants, at 30 µM.

Molecules are shown by their SMILES. A number with no mark means an inactive call. Calls of active or inactive are those of the source.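 Rule for the calls: active = thallium flux through the channel raised or lowered by more than 3 SD from vehicle-only wells, actives on both sides; inactive = the rest.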

Sequence of Calcium-activated potassium channel subunit alpha-1 (Homo sapiens) + Leucine-rich repeat-containing protein 26 (Homo sapiens) (Q2I0M4 whole entry, looked up, one chain of several): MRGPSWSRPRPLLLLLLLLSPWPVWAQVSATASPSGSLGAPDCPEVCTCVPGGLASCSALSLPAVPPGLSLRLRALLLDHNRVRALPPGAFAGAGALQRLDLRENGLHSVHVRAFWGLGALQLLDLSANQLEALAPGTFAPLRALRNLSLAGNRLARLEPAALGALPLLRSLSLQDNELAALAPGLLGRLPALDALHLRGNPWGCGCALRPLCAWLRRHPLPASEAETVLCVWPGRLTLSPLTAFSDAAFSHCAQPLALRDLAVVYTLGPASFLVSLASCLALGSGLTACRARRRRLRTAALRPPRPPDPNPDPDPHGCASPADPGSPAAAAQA

`O=C1c2ccccc2NC(c2cc(Cl)cc(Cl)c2O)N1Cc1cccnc1` (stereo not given): the log fold change Tl+ flux with F380Y was 0.0629; with F380Y/beta1, 0.0897 (active); in the assay with F380Y/beta2Delta, 0.0333; in the assay with F380Y/beta4 it was 0.104 (active); in assay [1] it was 0.0598; with R275C, 0.00967. Besides, the log fold change Tl+ flux with R275C/beta1 was 0.0327; in the assay on R275C/beta2Delta, 0.0578; in the assay with R275C/beta4, 0.0953 (active); in the assay on R275C/Slo1WT/beta2, -0.0554.
As to `CC(=NO)c1ccc2c(c1)C(C)(C)CCC2(C)C`, the log fold change Tl+ flux in the assay on F380Y is -0.246 (active); in the assay on F380Y/beta1, -0.197 (active); in the assay with F380Y/beta2Delta, -0.444 (active); in the assay on F380Y/beta4, -0.152 (active); in assay [1] it was -0.146 (active); in the assay on R275C, -0.00509. For the same molecule, the log fold change Tl+ flux in the assay with R275C/beta1 was 0.0184; in the assay with R275C/beta2Delta it was -0.00725; with R275C/beta4 it was -0.0253; in the assay with R275C/Slo1WT/beta2, -0.0443.
For `Cc1nc2ccc(C(=O)O)cc2[nH]1`, the log fold change Tl+ flux is 0.0381 with F380Y; 0.0177 in the assay with F380Y/beta1; 0.0131 in the assay with F380Y/beta2Delta; 0.0015 with F380Y/beta4; 0.0154 in [1]; 0.0142 with R275C. Also, the log fold change Tl+ flux is 0.0541 with R275C/beta1, 0.0118 in the assay on R275C/beta2Delta, -0.00127 in the assay with R275C/beta4 and 0.0354 with R275C/Slo1WT/beta2.
As for `Cc1ncc(CSc2nc(C(C)(C)C)cs2)c(CO)c1O`, the log fold change Tl+ flux is -0.0128 in the assay on F380Y; -0.0261 with F380Y/beta1; -0.035 in the assay on F380Y/beta2Delta; -0.0366 in the assay on F380Y/beta4; -0.0352 in assay [1]; -0.0209 in the assay with R275C. Besides, the log fold change Tl+ flux was -0.00193 in the assay with R275C/beta1, 0.0196 in the assay with R275C/beta2Delta, 0.00379 in the assay with R275C/beta4 and -0.00882 in the assay on R275C/Slo1WT/beta2.
As for `CS(=O)(=O)NNc1c(Cl)cc(Cl)cc1Cl`, the log fold change Tl+ flux was 0.00053 in the assay on F380Y; -0.000501 in the assay on F380Y/beta1; -0.00312 with F380Y/beta2Delta; 0.0402 in the assay with F380Y/beta4; 0.016 in assay [1]; 0.0374 in the assay on R275C. The log fold change Tl+ flux in the assay on R275C/beta1 is -0.0143; in the assay with R275C/beta2Delta, 0.00102; in the assay with R275C/beta4, 0.0275; in the assay with R275C/Slo1WT/beta2, 0.0607.
As for `Cc1cc(NC(=S)N2CCCCCC2)ccc1Br`, the log fold change Tl+ flux in the assay with F380Y was -0.0478; in the assay on F380Y/beta1 it was 0.0387; in the assay on F380Y/beta2Delta, -0.0137; with F380Y/beta4, -0.0575; in assay [1], -0.0699; with R275C, 0.0117. Also, the log fold change Tl+ flux was -0.00715 in the assay on R275C/beta1, -0.0104 in the assay with R275C/beta2Delta, 0.081 (active) with R275C/beta4 and -0.00913 in the assay on R275C/Slo1WT/beta2.
`Cn1ncc2ccccc2c1=O`: the log fold change Tl+ flux is 0.0178 with F380Y; 0.0239 in the assay on F380Y/beta1; 0.0287 in the assay on F380Y/beta2Delta; 0.0126 in the assay with F380Y/beta4; -0.0763 in assay [1]; -0.0283 in the assay on R275C. Besides, the log fold change Tl+ flux was -0.0396 with R275C/beta1, 0.0689 in the assay with R275C/beta2Delta, -0.014 in the assay with R275C/beta4 and 0.00701 with R275C/Slo1WT/beta2.
Take `COc1ccc2c(OC(C)=O)coc2c1`: the log fold change Tl+ flux with F380Y was 0.00358; in the assay on F380Y/beta1 it was -0.0482; in the assay with F380Y/beta2Delta it was -0.00847; in the assay with F380Y/beta4, -0.0157; in assay [1] it was -0.0163; in the assay on R275C, 0.00531. Moreover, the log fold change Tl+ flux in the assay with R275C/beta1 was -0.00826; in the assay with R275C/beta2Delta, 0.012; with R275C/beta4 it was 0.0182; in the assay on R275C/Slo1WT/beta2, -0.00513.
Regarding `CC(=O)OCC(=O)C1(O)C(C)CC2C3CCC4CC(=O)C=CC4(C)C3C(O)CC21C` (stereo not given), the log fold change Tl+ flux in the assay with F380Y was 0.0723; in the assay with F380Y/beta1, -0.0034; in the assay on F380Y/beta2Delta, -0.017; in the assay with F380Y/beta4, 0.0362; in assay [1], -0.00155; in the assay on R275C, 0.00844. Further, the log fold change Tl+ flux in the assay on R275C/beta1 is 0.0348; in the assay with R275C/beta2Delta, 0.0375; in the assay with R275C/beta4, 0.0527; in the assay with R275C/Slo1WT/beta2 it was 0.00132.
`FC(F)(F)c1cc(-c2noc(-c3ccc4c(c3)CCO4)n2)cc(C(F)(F)F)c1`: the log fold change Tl+ flux in the assay on F380Y was 0.118 (active); in the assay on F380Y/beta1 it was 0.292 (active); with F380Y/beta2Delta it was 0.24 (active); with F380Y/beta4 it was 0.269 (active); in assay [1], 0.0774; with R275C, 0.0291. Further, the log fold change Tl+ flux in the assay on R275C/beta1 is 0.191 (active); with R275C/beta2Delta, 0.182 (active); in the assay on R275C/beta4 it was 0.0808 (active); with R275C/Slo1WT/beta2 it was -0.0138.
As for `Cc1ccc(NC(=S)NCCO)cc1`, the log fold change Tl+ flux was 0.021 in the assay with F380Y; 0.0481 in the assay on F380Y/beta1; 0.0272 with F380Y/beta2Delta; -0.0116 in the assay with F380Y/beta4; -0.000511 in assay [1]; 0.0409 in the assay on R275C. The log fold change Tl+ flux is -0.0306 in the assay on R275C/beta1, -0.0145 in the assay with R275C/beta2Delta, 0.0201 in the assay on R275C/beta4 and 0.0248 with R275C/Slo1WT/beta2.
On to `CCCn1c(=O)c(Br)cn(-c2ccccc2C)c1=O`, for which the log fold change Tl+ flux is -0.00732 in the assay on F380Y; -0.0448 with F380Y/beta1; -0.0565 with F380Y/beta2Delta; 0.00537 in the assay on F380Y/beta4; -0.011 in assay [1]; 0.0371 in the assay with R275C. Besides, the log fold change Tl+ flux in the assay with R275C/beta1 is 0.0334; in the assay with R275C/beta2Delta, -0.00562; with R275C/beta4, 0.00534; in the assay on R275C/Slo1WT/beta2, 0.0347.
Take `Cc1nn(Cc2nnn(CC(=O)NN=Cc3ccc(Cl)cc3)n2)c(C)c1Br`: the log fold change Tl+ flux in the assay with F380Y is 0.0697; with F380Y/beta1, 0.0216; in the assay with F380Y/beta2Delta, 0.00259; in the assay on F380Y/beta4, -0.0438; in assay [1], 0.0569; with R275C, 0.0224. In addition, the log fold change Tl+ flux in the assay with R275C/beta1 was -0.0427; in the assay on R275C/beta2Delta it was -0.045; in the assay on R275C/beta4 it was 0.011; in the assay on R275C/Slo1WT/beta2 it was 0.0426.
